# Abeta rescue: compounds reversing amyloid beta toxicity in yeast; Potency, µM (highest dose often 46.1 µM), most hits filed as activators; yeast expressing A-beta42, growth rescue, OD600, 48 h; response scale: 0% DMSO, 100% iron-clioquinol control; 410,000 compounds, 0.063% hits; AID 1347071; further: nearly all actives have a fitted effect of over 55% in size
#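 Yeast A-beta toxicity model in growth medium with pinned compounds, 48 h at 30 C; growth read as absorbance at 600 nm. Normalized to FeCl3/clioquinol equimolar mix (positive) and DMSO (negative).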
# LDHA block: LDHA (human) enzyme inhibition; purified LDHA, NADH/diaphorase-resazurin fluorescence; hits give low values; activity change, % (values are at about 110 or 230 µM); P00338; 480,000 compounds, 0.15% hits; in the data active means activity change below about -30%; inconclusive means mostly about -25% to -30%
#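 Remaining NADH was detected by diaphorase (0.133 mg/mL) converting 37 µM resazurin to fluorescent resorufin, read at 0 and 20 minutes. The preceding 5-minute room-temperature reaction used 2 nM LDHA, 0.2 mM sodium pyruvate and 0.06 mM NADH at pH 7.4.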
# TDP-43 yeast inh: inhibitors of TDP-43 toxicity in yeast | Potency, µM (highest dose often 46.1 µM), usual class: activators | AID 652104 | 410,000 compounds, 1.8% hits | TDP-43 expressing yeast growth rescue, BacTiter-Glo, 24 h; further: nearly all actives have a fitted effect of over 50% in size
#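 Luminescence from BacTiter-Glo reports growth of TDP-43-expressing yeast after 24 hr at 30 deg C with compound. Cells were raffinose-pregrown to mid-log, then seeded in galactose medium at OD600=0.02.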
# PTHR1 ag: PTHR1 (human) receptor agonism. Q03431. HEK293 GP2 PTHR1 cells, GloSensor cAMP luminescence, 1 h. Potency, µM (series often up to 115 µM), most hits filed as activators. 410,000 compounds, 0.075% hits; further: nearly all actives have a fitted effect of over 55% in size
# Target sequence (Q03431 whole entry, looked up): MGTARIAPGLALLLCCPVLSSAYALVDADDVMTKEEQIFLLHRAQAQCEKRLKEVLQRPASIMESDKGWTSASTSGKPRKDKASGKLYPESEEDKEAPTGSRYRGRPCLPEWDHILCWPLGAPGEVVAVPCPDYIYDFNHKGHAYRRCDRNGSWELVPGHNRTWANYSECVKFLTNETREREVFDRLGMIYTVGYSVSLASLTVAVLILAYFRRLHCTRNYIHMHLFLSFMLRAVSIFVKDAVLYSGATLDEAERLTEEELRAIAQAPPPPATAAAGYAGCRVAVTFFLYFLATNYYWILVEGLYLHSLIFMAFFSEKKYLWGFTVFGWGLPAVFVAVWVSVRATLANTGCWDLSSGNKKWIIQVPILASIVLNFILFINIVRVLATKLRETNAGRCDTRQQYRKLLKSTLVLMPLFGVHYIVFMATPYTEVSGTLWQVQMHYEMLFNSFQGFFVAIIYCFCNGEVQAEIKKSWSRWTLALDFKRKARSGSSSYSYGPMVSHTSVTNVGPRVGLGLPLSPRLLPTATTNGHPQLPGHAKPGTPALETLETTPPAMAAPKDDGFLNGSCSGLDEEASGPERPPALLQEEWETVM
#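 HEK-293-derived GP2 cells expressing PTHR1 and a GloSensor cAMP reporter, 3,000/well, plated overnight, given luciferin plus IBMX (each 0.5 mM as added) for 1 h at 37 °C, then compound for 1 h at 37 °C. Luminescence was read after 15 min at room temperature.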
# FUS yeast rescue: FUS proteinopathy suppression in yeast; S. cerevisiae FUS-expressing, growth rescue, OD600, 24 h; Potency, µM (doses to about 76.6 µM), actives largely listed as activators; 390,000 compounds, 0.24% hits; AID 1347120; further: nearly all actives have a fitted effect of over 55% in size
#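 Compound concentration series was pinned onto galactose-induced FUS-expressing yeast seeded at OD 0.005. Plates sat 24hr at 30C; absorbance at 600 nm gave growth. DMSO served as background control.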
# aSyn yeast inh: alpha-synuclein toxicity inhibition in yeast | Yeast expressing alpha-synuclein, growth rescue, BacTiter-Glo, 24 h | Potency, µM (highest dose often 46.1 µM), usual class: activators | 370,000 compounds, 0.14% hits; further: nearly all actives have a fitted effect of over 65% in size
#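 Galactose-induced alpha-syn yeast (OD600=0.02, raffinose-pregrown) + pinned cpd, 24 hr, 30 deg C; growth by BacTiter-Glo luminescence. Growth restoration scores as activation.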
# A number is an active result; 0 = inactive; ? = inconclusive; - = no result shown; [ ] = remark or other dose. Most compounds without a hit are left out; they make up all but 1.9% or so of the library. Unless noted, the call rests on the fitted dose curve; in most records, active means well fitted curve in the direction sought with a large enough effect; inconclusive means small, poorly fitted or top-dose-only effect, or another doubt; inactive means no such curve, though single readings can be large; an effect the other way counts as inactive or inconclusive.
SMILES,Abeta rescue,LDHA block,TDP-43 yeast inh,PTHR1 ag,FUS yeast rescue,aSyn yeast inh
Cc1cccc(OCCNc2ccc([N+](=O)[O-])cn2)c1,0,0,12.6µM,0,0,0
Cc1ccc(C)c(NC(=O)c2n[nH]c(=O)c3ccccc23)c1,-,0,-,-,-,-
O=C(Nc1ccc(O)c(-c2nc3ccccc3o2)c1)c1cccc(Cl)c1,-,0,-,-,-,-
CC(=O)CSc1ncnc2sc3c(c12)CCC3,0,0,25µM,0,0,?
O=C(O)c1ccccc1NS(=O)(=O)c1cccc(-n2sc3ccccc3c2=O)c1,0,-70.7,0,0,0,0
COc1cc(Nc2nc(SCc3cccc(Cl)c3)nc3ccccc23)cc(OC)c1,0,0,17.8µM,0,0,-
Cc1cc(C)cc(OCCC(=O)Nc2c(C)nn(C)c2C)c1,-,0,-,-,-,-
COc1ccccc1OCC(=O)Nc1ccc(C(=O)Nc2ccccc2C(=O)O)cc1,0,0,0,0,0,0
COc1ccc(Br)cc1CN(C)C(=O)CNC(=O)c1ccc2ccccc2c1,0,0,22.4µM,0,0,0
COc1cc(C(O)c2nc(-c3ccc4ccccc4c3)cs2)ccc1F (stereo not given),0,0,?,0,0,0
CCCCOc1ccc(CNC(=O)CN2CCSc3ccccc32)cc1,?,0,35.5µM,0,?,?
Cc1ccc(Cl)cc1NC(=O)CN(Cc1ccc(Cl)cc1)S(C)(=O)=O,-,0,-,-,-,-
O=C(Nc1nc(-c2ccc(Cl)cc2Cl)cs1)C1CCCO1 (stereo not given),0,0,12.6µM,0,0,0
COC(=O)N1CCCc2cc(S(=O)(=O)NCc3ccccc3)ccc21,0,0,0,0,0,18µM
CCOC(=O)N1CCN(C(=O)C[C@@H]2C[C@@]3(C(=O)OCC)CCCC=C3N(Cc3ccc(Cl)cc3Cl)C2=O)CC1,0,0,?,0,?,0
CN1CCN(CCCNC(=O)c2nc(-c3cccc4[nH]ccc34)no2)CC1,-,0,-,-,-,-
O=C(N/N=C/c1ccncc1)c1ccccc1OCc1ccc(Br)cc1,0,0,31.6µM,0,0,0
O=C(c1cc(-c2cccs2)nc2ccccc12)N1CCOCC1,-,0,-,-,-,-
O=[N+]([O-])c1cc([N+](=O)[O-])c2oc(-c3ccccc3)c(Br)c2c1O,0,-68,0,0,0,0
O=C(Nc1ccc2c3c(cccc13)CC2)c1ccc(F)cc1,-,0,-,-,-,-
COc1ccccc1CC(=O)N(Cc1ccsc1)C1CC1,-,0,-,-,-,-
COCCNC(=O)/C(C#N)=C/C=C/c1ccccc1,0,0,0,0,0,0
N#Cc1nc(-c2ccc(F)cc2)oc1N1CCN(Cc2ccccc2)CC1,-,-34,-,-,-,-
CC(=O)c1c(O)c2ccccc2n(C)c1=O,0,0,0,0,0,0
CN(Cc1ccc(-c2ccc(Cl)cc2)o1)C(=O)CSc1nnc(C2CC2)n1C,-,0,-,-,-,-
SMILES,Abeta rescue,LDHA block,TDP-43 yeast inh,PTHR1 ag,FUS yeast rescue,aSyn yeast inh
COc1cc(C(=O)Oc2ccccc2C#N)ccc1OCc1ccc(Cl)cc1,-,0,-,-,-,-
COC(=O)c1ccc(OC(=O)CS(=O)c2ccccc2[N+](=O)[O-])cc1 (stereo not given),0,0,12.6µM,0,0,0
CCc1ccc(-c2c(C)sc(NC(C)=O)c2C(N)=O)cc1,0,0,15.8µM,0,0,0
CC(Sc1nnnn1C1CCCC1)C(=O)c1c[nH]c2ccccc12 (stereo not given),-,0,-,-,-,-
COc1cc(/C=N/N2CCOCC2)ccc1OCc1ccccc1,0,0,0[9.22 µM],0,0,0
Cc1cc(Cl)ccc1OC(C)C(=O)N1CCCN(C(=O)C(C)Oc2ccc(Cl)cc2C)CC1 (stereo not given),0,0,32µM,0,?,?
COc1cccc(C(O)c2nc(-c3ccccc3)cs2)c1 (stereo not given),0,0,15.8µM,0,0,0
CCN(C(=O)C1CCCN(c2ncnc3c2nc2n3CCCCC2)C1)c1cccc(C)c1 (stereo not given),0,0,14µM,0,0,-
COc1ccc2nc(N(Cc3cccnc3)C(=O)c3ccco3)sc2c1,0,0,?,0,0,-
Oc1ccc(-c2nccc(-c3cccs3)n2)cc1,0,0,12.6µM,0,0,0
CCC(C(=O)Nc1nc(C)c(C)s1)c1ccccc1 (stereo not given),?,0,18µM,0,0,0
Cc1cc(NC(=O)Nc2cccc(Cl)c2)n(-c2ccccc2)n1,0,0,0,0,0,0
c1ccc(-c2ccccc2OCCOCCN2CCOCC2)cc1,0,-45.0,0,0,0,0
CC(C)(C)N(Cc1ccccc1)C(=O)COC(=O)c1cc2ccccc2oc1=O,-,0,-,-,-,-
O=C(O)COc1ccccc1/C=N/NC(=O)c1cc(-c2ccc(F)cc2)nc2ccccc12,0,0,0,0,0,0
O=C(NC(=S)NCc1ccccc1)c1ccc2c(c1)OCO2,0,0,25.1µM,0,-,0
O=C(N/N=C/c1ccccn1)c1cc[n+]([O-])cc1,-,0,-,-,-,-
COc1ccc(N2CCN(CCS(=O)(=O)c3cc(Cl)ccc3Cl)CC2)cc1,0,0,13µM,0,0,0
CCC(=O)Oc1c(Sc2ccc(C)cc2)c(C)nn1-c1ccccc1,0,0,0,0,0,-
Cc1cc(-c2cccc([N+](=O)[O-])c2)nc2ccccc12,0,0,11.2µM,0,0,0
COc1ccc(-c2csc(C(O)c3ccc(OC)cc3)n2)cc1 (stereo not given),0,0,?,0,0,?
Cc1cc(C)cc(NS(=O)(=O)c2cnc(Cl)c(Cl)c2)c1,0,0,35.5µM,0,0,0
CC(=O)N1CCc2c(sc3c2c(=O)n(CCc2ccccc2)c(=O)n3Cc2cccc(C)c2)C1,0,0,22µM,0,0,-
COc1ccc(-c2c3c(=O)n(C)c(=O)n(C)c3c3c(-c4cccc(C)c4)nc4ccccc4n23)cc1,0,0,16µM,0,0,-
COc1ccc(/C=C(\C#N)c2nc3cc(C)c(C)cc3[nH]2)cc1Br,-,0,-,-,-,-
SMILES,Abeta rescue,LDHA block,TDP-43 yeast inh,PTHR1 ag,FUS yeast rescue,aSyn yeast inh
Cc1cc(/C=C2/C(=N)N3C(=NC2=O)SN=C3S(C)(=O)=O)c(C)n1-c1ccccc1F,0,0,0,0,0,0
Cn1c(=O)c(S(=O)(=O)C(C)(C)C)c(O)c2ccccc21,0,0,2.82µM,0,-,0
Cc1ccc(Nc2nc(-c3sc(C)nc3C)cs2)cc1,0,0,20µM,0,0,0
Cc1ccc(NC(=O)CN2C(=O)S/C(=C\c3cccn3-c3ccc(C(=O)O)cc3)C2=O)cc1,-,0,-,-,-,-
NC(=S)Nc1cccc2cc3ccccc3cc12,0,0,?,0,0,0
COc1ccc(/C=C(\C#N)C(=O)NCc2ccccc2)cc1O,0,0,0,0,0,0
CC(C)N(C(=O)[C@H]1C[C@H](CC(=O)NCc2cccc(C(F)(F)F)c2)C(=O)N2CCc3c([nH]c4ccc(Cl)cc34)[C@]12C)C(C)C,0,0,35µM,0,0,?

# Bioassay records deposited in PubChem by National Center for Advancing Translational Sciences (NCATS).
